Screening results from PubChem.
RT RNaseH block: inhibitors of HIV-1 reverse transcriptase RNase H; 65,000 compounds, 1.9% hits; RT-RNase H RNA/DNA duplex cleavage, fluorescence; P04585; inhibition, % at 10 µM; in the data active = inhibition above about 50%
RmlC RmlD mix: inhibitors of RmlC and RmlD coupled enzymes; RmlC/RmlD coupled enzyme inhibition, 384-well mixture HTS; inhibition, % at 5.5 µM; 110,000 compounds, 0.39% hits; AID 1532; in the data active = inhibition above about 30%, passing the limit was not always enough; inconclusive = no clear call, values can overlap the other calls
RmlCD fluor art: RmlC/RmlD fluorescence artifact, counter-screen; RmlC/RmlD assay fluorescence artifact counter-screen; 360 compounds, 96% hits; calls only; AID 1696; shares compounds with RmlC RmlD mix; call rule not given here;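 also: compound alone with no enzyme and no substrates present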
* marks the source's active call; other numbers are inactive results. The entries come from a sample that favours hits as a whole.

For CCOC(=O)CC(=O)CSc1nc2c(cc1C#N)CCC2 the results were RmlC RmlD mix 80* and RmlCD fluor art active.
For O=C(CSc1ncn[nH]1)NCCC(c1ccccc1)c1ccccc1 the results were RmlC RmlD mix -16.
`CSc1ccc(-c2c(C#N)c(N)nc3c2CCCC3)cc1` gave RT RNaseH block 3, RmlC RmlD mix 33* and RmlCD fluor art active.
For COc1ccc(C2=CSC3=C(C(=O)c4cccc(S(=O)(=O)N(C)C)c4)CCN23)cc1 the results were RmlC RmlD mix -7.
`COC1(c2ccccc2)NC(=S)NN=C1c1ccccc1` (stereo not drawn) gave RmlC RmlD mix -13.
CCN(CC)C(=O)N1CCc2ccccc2C1CN1C(=O)c2ccccc2C1=O (stereo not drawn) was read as RmlC RmlD mix -26.
Cc1cccn2c(=O)c3cc(C(=O)NCCN4CCOCC4)c(=N)n(CCc4ccccc4)c3nc12 was read as RT RNaseH block -34.
Screening CCOc1ccc(NC(=O)c2cc3cc4ccc(OC)cc4nc3o2)cc1 returned RmlC RmlD mix 105* and RmlCD fluor art active.
Cn1ccnc1P(=S)(c1nccn1C)c1nccn1C was read as RT RNaseH block -6 and RmlC RmlD mix 4.
CC(=O)Oc1ccc2cc(-c3nc4ccccc4n3C)c(=O)oc2c1 was read as RT RNaseH block -2 and RmlCD fluor art active.
For Nc1ccc(-c2nc3c(Cl)cc(N)cc3[nH]2)cc1 the results were RT RNaseH block 2, RmlC RmlD mix 50* and RmlCD fluor art active.
`CC[C@@H](C)CN1C(=O)N[C@@H](c2ccccc2)C(C(C)=O)=C1C` gave RmlC RmlD mix 17.
Screening N#Cc1c(N)n(CCNC(=O)c2cccs2)c2nc3ccccc3nc12 returned RT RNaseH block -11, RmlC RmlD mix 37* and RmlCD fluor art active.
CN(C)CCNC(=O)c1coc(=O)c(Br)c1 was read as RT RNaseH block -3, RmlC RmlD mix 62* and RmlCD fluor art active.
Screening COc1ccc(NC(=O)c2cc(C)on2)cc1OC returned RT RNaseH block 1 and RmlC RmlD mix -9.
For Cc1nc2c(sc3nc4c(cc32)COC(C)(C)C4)c(=O)n1Cc1ccccc1 the results were RmlC RmlD mix -1.
Screening c1csc(Cc2nc(-c3ccc(-n4cccc4)cc3)no2)c1 returned RT RNaseH block -31 and RmlC RmlD mix 10.
For Cc1nc2c(sc3nc4c(cc32)COC(C)(C)C4)c(=O)o1 the results were RmlC RmlD mix 42* and RmlCD fluor art active.
`CCOc1ccc(-c2nn3c(-c4ccc(OC)cc4)nnc3s2)cc1` gave RT RNaseH block -1.
`c1ccc(-c2nc(CSc3n[nH]c(-c4cccs4)n3)cs2)cc1` gave RmlC RmlD mix -11.
`COc1ccc2cc3cc(C(=O)Nc4ccccc4N4CCN(C)CC4)oc3nc2c1` gave RT RNaseH block -9 and RmlC RmlD mix -6.
Screening O=c1oc2c(CN3CCOCC3)c(O)ccc2c2c1CCCC2 returned RT RNaseH block -14, RmlC RmlD mix 147* and RmlCD fluor art active.
`Cc1cc(=O)n2ccccc2c1C#N` gave RmlC RmlD mix 104* and RmlCD fluor art active.
For COC(=O)c1sc(=S)n(-c2ccccc2OC)c1N the results were RmlC RmlD mix -9.
For O=C(NCCC1=CCCCC1)C1COc2ccccc2O1 (stereo not drawn) the results were RT RNaseH block -1 and RmlC RmlD mix 36.
`CN(C)c1nc(SCCOC(=O)Nc2ccccc2)nc(N(C)C)n1` gave RT RNaseH block -26 and RmlC RmlD mix -19.
Screening CC[C@@]1(O)C(=O)OCc2c1cc1n(c2=O)Cc2cc3c(N)cccc3nc2-1 returned RmlC RmlD mix 13.
Screening c1c2c(cc3sc(N4CCCCC4)nc13)OCO2 returned RT RNaseH block 9.
Screening S=C(c1ccc(-c2ccc(Cl)cc2Cl)o1)N1CCCCC1 returned RmlC RmlD mix 11.
For COCC(C)OC(=O)c1c(N)n(Cc2ccco2)c2nc3ccccc3nc12 (stereo not drawn) the results were RT RNaseH block 7, RmlC RmlD mix 56* and RmlCD fluor art active.
For CCOC(=O)CN1C(=O)C(Sc2n[nH]c(-c3ccccc3)n2)CCc2ccccc21 (stereo not drawn) the results were RmlC RmlD mix -7.
`CC(C)c1ccccc1OCCCCCNCCO` gave RT RNaseH block -8 and RmlC RmlD mix 12.
CCCC(=O)Nc1cc(-c2cn3cccnc3n2)ccc1OC was read as RT RNaseH block -7 and RmlC RmlD mix 21.
For CN(C)c1ccc(NC(=O)CCCc2ccccc2)cc1 the results were RT RNaseH block 12 and RmlC RmlD mix 10.
Cc1cc2c(C)c(C)c(=O)[nH]c2cc1N was read as RmlC RmlD mix 45* and RmlCD fluor art active.
For O=C(Nc1ccc2nc(-c3ccccc3)[nH]c2c1)c1ccco1 the results were RmlC RmlD mix -10.
`COCCCn1c(=N)c(C(=O)NCc2ccc3c(c2)OCO3)cc2c(=O)n3ccccc3nc21` gave RT RNaseH block -27 and RmlC RmlD mix 20.
Screening N=c1c(C(=O)NC2CCCC2)cc2c(=O)n3ccccc3nc2n1C1CCCC1 returned RT RNaseH block -11, RmlC RmlD mix 85* and RmlCD fluor art active.
`CCCOc1ccc(OCCOCCN2CCc3ccccc3C2)cc1` gave RmlC RmlD mix 6.
`O=C(OCC#Cc1c(COC(=O)c2ccccc2)nnn1Cc1ccccc1)c1ccccc1` gave RmlC RmlD mix -6.
`C/C=C/Cn1c(SCc2ccc(C)cc2)nc2c1c(=O)[nH]c(=O)n2C` gave RT RNaseH block -10 and RmlC RmlD mix 3.
`CCCCNC(=O)c1cc2c(=O)n3cccc(C)c3nc2n(Cc2ccncc2)c1=N` gave RT RNaseH block -12, RmlC RmlD mix 89* and RmlCD fluor art active.
O=C1CCCc2nc(N3CCc4ccccc43)ncc21 was read as RT RNaseH block 3 and RmlC RmlD mix -10.
Screening NC(=O)c1c(N)sc2c1CCCC2 returned RT RNaseH block 35 and RmlC RmlD mix -6.
For COc1cc(C(=O)NCc2nnc(SCC(=O)N3CCc4ccccc43)o2)cc(OC)c1OC the results were RT RNaseH block -13.
For OCC[C@@H]1C[C@H](O)[C@@H](O)[C@@]2(CCCO2)O1 the results were RmlC RmlD mix -90.
Screening O=c1cccc2n1Cc1cc3ccccc3nc1-2 returned RmlC RmlD mix 55* and RmlCD fluor art active.
